This note sets out measurements from PubChem BioAssay (EPA / NIEHS).

Where “and” joins values, the source holds several entries; their conditions need not be identical. Equal entries are not always repeated. Results filed as inconclusive are left out. A structure can be active in one record and inactive in another. Calls of active or inactive are those of the source. The calls were made as follows, unless noted: active = hit-call score of the fitted dose curve at least 0.9, where 1 is the maximum; inactive = score below 0.9.

Assay [1] is described as follows: ATG_NF_kB_CIS: Attagene CIS-FACTORIAL HepG2 Assay for human Nuclear Factor Kappa B (NF-kB) (AID 2282991). As to conditions: HepG2 Attagene cis-factorial NF-kB reporter mRNA; actives raise or lower the signal. In a few lines:
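Read-out: reporter transcript levels quantified by RT-PCR plus capillary electrophoresis of 6-FAM-labelled, HpaI-cut fragments. Transfected HepG2 cells, 24 h compound exposure, endogenous NF-kB-driven cis element; gain or loss scored versus DMSO.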

The nature of assay [2]: ATG_NRF2_ARE_CIS: Attagene CIS-FACTORIAL HepG2 Assay for human Nuclear Factor Erythroid 2 Related Factor 2 (NFR2) response to Antioxidant Response Elements (ARE) (AID 2282992).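 As to AC50: reporter mRNA level measured by RT-PCR and capillary electrophoresis fluorescence.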 As to conditions: HepG2 Attagene ARE/NRF2 reporter, transcription factor activity; actives raise or lower the signal. In a few lines:
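HepG2 cells transiently transfected with multiplexed cis-regulated reporter transcription units measure endogenous transcription factor activity. Reporter mRNA at 24 h is quantified by RT-PCR, fluorescent labelling and capillary electrophoresis, with bidirectional fitting relative to DMSO.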

Assay [3] can be described thus: ATG_Oct_MLP_CIS: Attagene CIS-FACTORIAL HepG2 Assay for human Octamer-Binding Transcription Factor (Oct) (AID 2282993). The conditions noted are these: HepG2 Attagene cis-factorial Oct reporter, mRNA; actives raise or lower the signal. In a few lines: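 HepG2 cells transiently transfected with cis-promoter-driven multiplexed reporter transcription units, dosed for 24 h. Reporter mRNA quantified by RT-PCR, fluorescent labelling, HpaI digestion and capillary electrophoresis; bidirectional fits versus DMSO baseline.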

For assay [4], the target named is Cellular tumor antigen p53 (Homo sapiens) (UniProt P04637). The experiment in a line: ATG_p53_CIS: Attagene CIS-FACTORIAL HepG2 Assay for human p53 Transcription Factor (AID 2282994). The conditions noted are these: HepG2 p53 cis-element reporter, Attagene mRNA; actives raise or lower the signal. In a few lines: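 HepG2 cells transiently transfected with multiplexed cis-regulated reporter transcription units read endogenous TF activity. After 24 h compound exposure, reporter mRNA was quantified by RT-PCR, fluorescent labelling, HpaI digestion and capillary electrophoresis; bidirectional fits versus DMSO baseline.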
Sequence of Cellular tumor antigen p53 (Homo sapiens) (P04637 whole entry, looked up): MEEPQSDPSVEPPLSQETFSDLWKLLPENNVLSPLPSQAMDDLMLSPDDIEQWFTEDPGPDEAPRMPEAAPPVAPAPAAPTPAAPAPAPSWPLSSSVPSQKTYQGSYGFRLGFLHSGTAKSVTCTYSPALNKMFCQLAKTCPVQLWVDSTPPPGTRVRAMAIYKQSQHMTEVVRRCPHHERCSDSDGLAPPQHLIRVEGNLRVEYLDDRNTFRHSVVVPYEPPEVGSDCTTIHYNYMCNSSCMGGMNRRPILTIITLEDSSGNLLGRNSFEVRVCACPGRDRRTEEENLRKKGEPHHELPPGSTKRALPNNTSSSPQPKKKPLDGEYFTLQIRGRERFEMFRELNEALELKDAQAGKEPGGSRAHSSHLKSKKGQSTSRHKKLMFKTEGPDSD

Assay [5] in a line: BSK_3C_TissueFactor: BioMAP Diversity Plus: 3C Assay for Tissue Factor Biomarker Activity (AID 2282997). The conditions noted are these: BioMAP 3C HUVEC, tissue factor biomarker readout; actives raise or lower the signal. In a few lines:
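Primary human umbilical vein endothelial cells in the 3C system were exposed to test chemical for 24 h, then Tissue Factor measured by ELISA. Activity was fitted bidirectionally against DMSO as negative control and baseline.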

The nature of assay [6]: BSK_3C_uPAR: BioMAP Diversity Plus: 3C Assay for Urokinase-type plasminogen activator receptor (uPAR) Biomarker Activity (AID 2282998). The conditions noted are these: BioMAP 3C HUVEC, uPAR biomarker ELISA; actives raise or lower the signal. In a few lines: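 Human umbilical vein endothelial primary cells were exposed to test chemical for 24 h. Cell-surface uPAR was then quantified by ELISA, and responses were fitted bidirectionally against DMSO as negative control and baseline.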
On the technique in general: ELISA stands for enzyme-linked immunosorbent assay.

A short description of assay [7]: BSK_3C_VCAM1: BioMAP Diversity Plus: 3C Assay for Vascular cell adhesion molecule 1 (VCAM1) Biomarker Activity (AID 2282999). The conditions noted are these: BioMAP 3C HUVEC, VCAM1 ELISA, cytokine-stimulated; actives raise or lower the signal. In a few lines:
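Human umbilical vein endothelial cells (3C system), biomarker read by ELISA 24 h after dosing; bidirectional fit against DMSO baseline. Cytotoxicity tracked by SRB total-protein staining in parallel cultures at biomarker time.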

Assay [8] can be described thus: BSK_4H_Eotaxin3: BioMAP Diversity Plus: 4H Assay for Eotaxin 3 Biomarker Activity (AID 2283000).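 As to outcome: CCL26 protein level quantified by ELISA in parallel with SRB cytotoxicity check.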 As to conditions: primary human endothelial cells (HUVEC); actives raise or lower the signal. In a few lines: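 HUVEC, 24 h post-dose, ELISA for Eotaxin-3/CCL26. Gain or loss of signal fitted bidirectionally vs DMSO baseline.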
The target of assay [9] is human Peroxisome Proliferator-activated Receptor alpha (PPARa), PPARA (gene 5465) (UniProt Q07869). As to the kind of experiment: ATG_PPARa_TRANS: Attagene TRANS-FACTORIAL HepG2 Assay for human Peroxisome Proliferator-activated Receptor alpha (PPARa) (AID 2283001; active = hit-call score of the fitted dose curve at least 0.9, where 1 is the maximum;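 as to AC50: potency for gain of reporter signal over DMSO so agonist or activator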). In a few lines: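 HepG2 cells transiently transfected with multiplexed GAL4-UAS reporters driven by exogenous chimeric NR-Gal4 proteins; reporter mRNA measured after 24 h dosing. Read-out by RT-PCR, 6-FAM labelling, HpaI digestion and capillary electrophoresis; gain of signal versus DMSO.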
Sequence of human Peroxisome Proliferator-activated Receptor alpha (PPARa), PPARA (gene 5465) (Q07869 whole entry, looked up, the tested form may be a part): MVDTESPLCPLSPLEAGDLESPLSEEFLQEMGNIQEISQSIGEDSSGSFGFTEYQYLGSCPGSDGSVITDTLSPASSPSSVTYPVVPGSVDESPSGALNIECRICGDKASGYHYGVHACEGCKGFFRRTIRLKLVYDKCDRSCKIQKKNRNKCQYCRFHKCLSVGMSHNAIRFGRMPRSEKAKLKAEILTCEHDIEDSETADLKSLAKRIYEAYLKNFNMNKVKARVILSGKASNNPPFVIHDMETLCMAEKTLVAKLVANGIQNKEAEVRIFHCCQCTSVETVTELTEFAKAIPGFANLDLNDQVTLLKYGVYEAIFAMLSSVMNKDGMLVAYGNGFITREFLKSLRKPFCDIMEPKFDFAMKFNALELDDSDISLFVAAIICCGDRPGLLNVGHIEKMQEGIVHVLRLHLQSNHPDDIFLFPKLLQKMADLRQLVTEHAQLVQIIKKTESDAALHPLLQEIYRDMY

In assay [10] the target is human Peroxisome Proliferator-activated Receptor delta (PPARd), PPARD (gene 5467) (UniProt Q03181). The experiment in a line: ATG_PPARd_TRANS: Attagene TRANS-FACTORIAL HepG2 Assay for human Peroxisome Proliferator-activated Receptor delta (PPARd) (AID 2283002; active = hit-call score of the fitted dose curve at least 0.9, where 1 is the maximum). In a few lines: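 Read-out: reporter mRNA induction, quantified by fluorescent RT-PCR products resolved by capillary electrophoresis. Human HepG2 liver cells carried transiently transfected Gal4-UAS reporter constructs with chimeric NR-Gal4 fusions. Cells were dosed for 24 h; DMSO served as baseline.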
Sequence of human Peroxisome Proliferator-activated Receptor delta (PPARd), PPARD (gene 5467) (Q03181 whole entry, looked up, the tested form may be a part): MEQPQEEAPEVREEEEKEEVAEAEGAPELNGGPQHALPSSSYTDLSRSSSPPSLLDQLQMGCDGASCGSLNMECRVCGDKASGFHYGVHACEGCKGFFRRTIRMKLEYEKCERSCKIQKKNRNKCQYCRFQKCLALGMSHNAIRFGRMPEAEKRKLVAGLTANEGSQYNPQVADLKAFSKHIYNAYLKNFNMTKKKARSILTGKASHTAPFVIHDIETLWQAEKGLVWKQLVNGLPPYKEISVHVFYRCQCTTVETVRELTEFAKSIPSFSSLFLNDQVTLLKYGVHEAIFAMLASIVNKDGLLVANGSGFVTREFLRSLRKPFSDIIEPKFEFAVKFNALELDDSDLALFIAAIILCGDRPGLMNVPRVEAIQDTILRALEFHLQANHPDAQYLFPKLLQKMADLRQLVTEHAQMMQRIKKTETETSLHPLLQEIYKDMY

In the case of `COC(=O)CCC(=O)OC`, the compound was called inactive in assay [1], in assay [2], in [3], in [4], in [5] and in [6]. For the same compound, the outcome in [7] and in assay [8] was inactive.

For orientation: AC50 means the concentration giving half of the maximal activity seen. On to `Cc1c(C)c2c(c(C)c1O)CCC(C)(COc1ccc(CC3SC(=O)NC3=O)cc1)O2` (stereo not given), for which the compound was called inactive in assay [1], in [3], in assay [4], in [9] and in assay [10]. Further, the AC50 in assay [2] is 11 µM (active); in assay [5], 33.5 µM (active); in assay [6], 23.8 µM (active); in assay [7], 35 µM (active); in assay [8] it was 30.2 µM (active).

Turning to `CCCCCCC(C=O)=Cc1ccccc1`, the result in assay [1], in [3] and in [10] was inactive. Besides, the AC50 in assay [2] is 27.8 µM (active) and 41 µM (active); in assay [3] it was 159 µM (active); in assay [5], 27.4 µM (active); in assay [6], 36.6 µM (active); in assay [7], 35.6 µM (active); in assay [8], 36.6 µM (active). Besides, in assay [9], the AC50 is 27.2 µM (active) and 15.8 µM (active).

`O=C1OC(c2ccc(O)cc2)(c2ccc(O)cc2)c2ccccc21`: the AC50 in assay [1] is 176 µM (active); in [2] it was 177 µM (active); in assay [3], 26.2 µM (active); in assay [6], 14.6 µM (active); in assay [7], 29.7 µM (active). In addition, the outcome in [4], in assay [5] and in assay [8] was inactive.

Consider `O=[Si]=O`, for which the compound was classed as inactive in assay [1], in assay [2], in assay [3], in assay [4], in [5] and in assay [6]. The result in [7], in assay [8] and in [9] was inactive.

As for `OCC(CO)n1cnc(-c2ccc(F)cc2)c1-c1ccnc(Oc2ccccc2)n1`, the compound was called inactive in assay [1], in assay [3], in assay [4], in assay [5], in [6] and in assay [7]. The result in assay [8] and in assay [9] was inactive. In addition, in [2], the AC50 is 25.3 µM (active).

As for `CN(C)CCCN1c2ccccc2Sc2ccc(Cl)cc21`, the compound was called inactive in assay [1], in [9] and in assay [10]. The AC50 in assay [2] is 11.1 µM (active); in assay [3] it was 11.1 µM (active); in assay [4] it was 6.92 µM (active); in [5], 5.43 µM (active); in assay [6], 25.1 µM (active); in assay [7], 36.8 µM (active). Besides, in [8], the AC50 is 35.9 µM (active).

As for `CS(=O)(=O)c1ccc([C@@H](C[C@H]2CCC(=O)C2)C(=O)Nc2cnccn2)cc1Cl`, the compound was called inactive in assay [1], in assay [3], in [4], in assay [5], in assay [6] and in assay [7]. The result in assay [8] and in [9] was inactive. Besides, the AC50 in assay [2] was 48.9 µM (active).

On to `CN(C)C(=O)NC1(c2ccccc2)CCN(CCC[C@]2(c3ccc(Cl)c(Cl)c3)CCCN(C(=O)c3ccccc3)C2)CC1`, for which the AC50 in assay [1] was 2.84 µM (active); in assay [2], 1.64 µM (active); in assay [3], 4.31 µM (active); in assay [5], 4.37 µM (active); in assay [9], 4.2 µM (active). Also, the outcome in assay [4], in [6], in assay [7], in [8] and in [10] was inactive.

Regarding `N[C@@H](Cc1c[nH]c2ccccc12)C(=O)O`, the outcome in assay [1], in assay [2], in [3], in assay [5], in assay [6] and in assay [7] was inactive. In addition, the result in [8] and in assay [9] was inactive.

With `COC(=O)CCCC(=O)OC`, the compound was classed as inactive in assay [1], in [2], in assay [3], in assay [4], in assay [5] and in [6]. Besides, the outcome in assay [7], in [8] and in [10] was inactive.

As for `CC(C)c1cccc(C(C)C)c1`, the call in [1], in assay [2], in [3], in assay [5], in [6] and in assay [7] was inactive. The outcome in assay [8] and in assay [10] was inactive.

Take `Cn1cnc2c1c(=O)[nH]c(=O)n2C`: the call in [1], in assay [2], in assay [3], in assay [5], in assay [6] and in assay [7] was inactive. In addition, the outcome in assay [8] was inactive.

As for `CC(C)COC(=O)CCCCC(=O)OCC(C)C`, the compound was classed as inactive in [1], in assay [2], in [3], in [5], in assay [6] and in assay [7]. For the same compound, the outcome in [8] and in assay [9] was inactive.

With `Cc1ccc(-c2cc(C(F)(F)F)nn2-c2ccc(S(N)(=O)=O)cc2)cc1`, the call in assay [1] and in [3] was inactive. Moreover, the AC50 is 5.72 µM (active) in assay [2]; 31.7 µM (active) in assay [5]; 24.6 µM (active) in assay [6]; 33.9 µM (active) in assay [7]; 31 µM (active) in assay [8].

For `O=C1CCCCC1`, the result in assay [1], in [2], in [3], in assay [5], in [6] and in [7] was inactive. In addition, the result in assay [8], in assay [9] and in assay [10] was inactive.

With `C=CCCCCCCCCCCCC`, the outcome in assay [1], in assay [2], in [3], in assay [4], in assay [5] and in assay [6] was inactive. For the same compound, the outcome in assay [7], in assay [8] and in assay [10] was inactive.

Take `CC(C)OC(=O)C(C)(C)Oc1ccc(C(=O)c2ccc(Cl)cc2)cc1`: the call in assay [1], in assay [5], in assay [7] and in assay [10] was inactive. Also, the AC50 in assay [2] was 25 µM (active); in assay [3], 19.8 µM (active); in [6], 30.6 µM (active); in [8] it was 32.4 µM (active).

Consider `CC1(C)C(=O)NC(=O)N1CO`, for which the outcome in assay [1], in assay [2], in assay [3], in [4], in assay [5] and in [6] was inactive. For the same compound, the result in assay [7], in assay [8] and in [10] was inactive.

On to `O=C(N[C@@H](c1ccccc1)[C@@H]1CCCCN1)c1cccc(C(F)(F)F)c1Cl`, for which the AC50 in [1] was 53.2 µM (active); in [2] it was 9.19 µM (active); in assay [3], 22.6 µM (active); in assay [5] it was 20 µM (active); in assay [6] it was 20 µM (active). The outcome in assay [7], in assay [8], in [9] and in assay [10] was inactive.

For `C#CC(O)C(CC)CCCC` (stereo not given), the values for the AC50 in [1] and in assay [2] were 67.2 µM (active) and 53.3 µM (active), respectively. The call in assay [3], in assay [5], in assay [6], in assay [7] and in assay [8] was inactive.

With `CCCCC(CC)COP(=O)(OCC(CC)CCCC)OCC(CC)CCCC` (stereo not given), the result in assay [1], in assay [2], in assay [3], in assay [4], in [5] and in assay [10] was inactive. In addition, the figures for the AC50 in assay [6], in [7] and in assay [8] were 12.5 µM (active), 20 µM (active) and 20 µM (active), respectively.
